Experimental data: PubChem BioAssay AID1159580 (chemical genetic matrix, 2015)
Values joined by “and” are separate entries in the source; they are usually repeats but may differ in a detail not shown here. Equal entries are not always repeated. Out of some 5,500 compounds screened, about 2,000 (36%) were called active. Another 18% or so got no clear call; they are omitted. Rule as the data show it: active = normalized growth mostly below about 0.91 (no sharp cut-off); inconclusive = no clear call, values can overlap the other calls; inactive = mostly above about 0.92. This is one part of the list.

Test: chemical genetic growth profiling, strain panel (AID 1159580);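 also: tested at 20 µM; growth read once vehicle control cultures reached saturation at 30 °C; 1 = growth at the plate median or of vehicle wells; lower values mean less growth of the strain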
Conditions: S. cerevisiae deletion strains, growth OD

Measured: normalized growth

CN(C)CCOC(c1ccc(Cl)cc1)c1ccccn1 (centres undefined)
inactive: locus YAL021C, strain ccr4, stronger effect = lower value 1.04 | locus YAL026C, strain drs2, stronger effect = lower value 1.05 | locus YAL030W, strain snc1, stronger effect = lower value 1.03 | locus YBL061C, strain skt5, stronger effect = lower value 1.04 | locus YBR009C, strain hhf1, stronger effect = lower value 1.02 | locus YBR021W, strain FUR4, stronger effect = lower value 0.966 | locus YBR023C, strain chs3, stronger effect = lower value 1.03 | locus YBR171W, strain sec66, stronger effect = lower value 1.02 | locus YBR229C, strain ROT2, stronger effect = lower value 1 | locus YBR231C, strain swc5, stronger effect = lower value 1.01 | locus YBR279W, strain paf1, stronger effect = lower value 1.02 | locus YCL011C, strain gbp2, stronger effect = lower value 1.01 | locus YCL016C, strain dcc1, stronger effect = lower value 1.01 | locus YCL029C, strain bik1, stronger effect = lower value 0.999 | locus YCL069W, strain vba3, stronger effect = lower value 1.02 | locus YCR088W, strain abp1, stronger effect = lower value 1.01 | locus YDL005C, strain med2, stronger effect = lower value 1.03 | locus YDL035C, strain GPR1, stronger effect = lower value 0.978 | locus YDL040C, strain nat1, stronger effect = lower value 1.02 | locus YDL074C, strain BRE1, stronger effect = lower value 1.03 | locus YDL101C, strain DUN1, stronger effect = lower value 1.04 | locus YDL185W, strain tfp1, stronger effect = lower value 1 | locus YDL192W, strain arf1, stronger effect = lower value 1.01 | locus YDR001C, strain nth1, stronger effect = lower value 1.02 | locus YDR069C, strain doa4, stronger effect = lower value 1.03 | locus YDR101C, strain arx1, stronger effect = lower value 1.01 | locus YDR137W, strain rgp1, stronger effect = lower value 1.01 | locus YDR159W, strain sac3, stronger effect = lower value 1.02 | locus YDR162C, strain NBP2, stronger effect = lower value 0.975 | locus YDR195W, strain ref2 1.02 | locus YDR297W, strain sur2, stronger effect = lower value 1.03 | locus YDR318W, strain mcm21, stronger effect = lower value 0.998 | locus YDR334W, strain swr1, stronger effect = lower value 1.01 | locus YDR335W, strain msn5, stronger effect = lower value 1.03 | locus YDR388W, stronger effect = lower value 1.01 | locus YDR392W, strain spt3, stronger effect = lower value 1.01 | locus YDR502C, strain sam2, stronger effect = lower value 1.03 | locus YEL003W, strain gim4, stronger effect = lower value 1.01 | locus YEL037C, strain rad23, stronger effect = lower value 1.02 | locus YEL061C, strain CIN8 (second series), stronger effect = lower value 1.02 | locus YEL061C, strain CIN8, stronger effect = lower value 1.01 | locus YER015W, strain faa2, stronger effect = lower value 1.04 | locus YER016W, strain bim1, stronger effect = lower value 0.997 | locus YER110C, stronger effect = lower value 1.02 | locus YER111C, strain swi4, stronger effect = lower value 1.03 | locus YER155C, strain BEM2 (second series), stronger effect = lower value 1.02 | locus YER155C, strain BEM2, stronger effect = lower value 1.02 | locus YER167W, strain BCK2, stronger effect = lower value 0.99 | locus YFR010W, strain ubp6, stronger effect = lower value 1.03 | locus YGL078C, strain dbp3, stronger effect = lower value 0.998 | locus YGL086W, strain mad1, stronger effect = lower value 1.01 | locus YGL167C, strain pmr1, stronger effect = lower value 1.01 | locus YGL173C, strain kem1, stronger effect = lower value 1.02 | locus YGL227W, strain vid30, stronger effect = lower value 1.03 | locus YGL240W, strain doc1, stronger effect = lower value 1.04 | locus YGL248W, strain PDE1, stronger effect = lower value 1.04 | locus YGL253W, strain hxk2, stronger effect = lower value 1.03 | locus YGR078C, strain PAC10, stronger effect = lower value 1.02 | locus YGR135W, strain pre9, stronger effect = lower value 1 | locus YGR229C, strain SMI1, stronger effect = lower value 0.983 | locus YGR252W, strain gcn5, stronger effect = lower value 0.947 | locus YHR013C, strain ard1, stronger effect = lower value 1.01 | locus YHR027C, strain rpn1, stronger effect = lower value 1.02 | locus YHR030C, strain SLT2, stronger effect = lower value 1 and 1.02 | locus YHR079C, strain IRE1 (second series), stronger effect = lower value 1.01 | locus YHR079C, strain IRE1, stronger effect = lower value 1 | locus YHR094C, strain hxt1, stronger effect = lower value 1.01 | locus YHR129C, strain ARP1, stronger effect = lower value 1.01 | locus YHR142W, strain chs7, stronger effect = lower value 1.02 | locus YHR200W, strain rpn10, stronger effect = lower value 1.01 | locus YIL066C, strain RNR3, stronger effect = lower value 0.957 | locus YIL073C, strain SPO22, stronger effect = lower value 1 | locus YIL125W, strain kgd1, stronger effect = lower value 0.995 | locus YIR030C, strain dcg1, stronger effect = lower value 1.03 | locus YJL092W, strain hpr5, stronger effect = lower value 1.02 | locus YJL095W, strain BCK1 (second series), stronger effect = lower value 1.01 | locus YJL095W, strain BCK1, stronger effect = lower value 1.07 and 1 | locus YJL115W, strain asf1, stronger effect = lower value 1.02 | locus YJL129C, strain trk1, stronger effect = lower value 1.05 | locus YJL134W, strain LCB3, stronger effect = lower value 1.01 | locus YJL154C, strain vps35, stronger effect = lower value 1.02 | locus YJL164C, strain tpk1, stronger effect = lower value 1 | locus YJL166W, strain qcr8, stronger effect = lower value 1.03 | locus YJL168C, strain set2, stronger effect = lower value 1.02 | locus YJL187C, strain SWE1 (second series), stronger effect = lower value 1.04 | locus YJL187C, strain SWE1, stronger effect = lower value 1.01 | locus YJR043C, strain POL32, stronger effect = lower value 0.968 | locus YJR066W, strain TOR1, stronger effect = lower value 0.981 | locus YJR075W, strain HOC1, stronger effect = lower value 1.03 | locus YKL009W, strain mrt4, stronger effect = lower value 1.02 | locus YKL068W, stronger effect = lower value 0.997 | locus YKL085W, strain MDH1 (second series), stronger effect = lower value 0.989 | locus YKL085W, strain MDH1, stronger effect = lower value 0.989 | locus YKL160W, strain elf1, stronger effect = lower value 1.02 | locus YKL190W, strain CNB1, stronger effect = lower value 1 | locus YKR001C, strain vps1, stronger effect = lower value 1 | locus YKR026C, strain gcn3, stronger effect = lower value 1.03 | locus YKR091W, strain srl3, stronger effect = lower value 1.02 | locus YLL001W, strain dnm1, stronger effect = lower value 1.03 | locus YLL026W, stronger effect = lower value 1.03 | locus YLL041C, strain sdh2, stronger effect = lower value 1.02 | locus YLR027C, strain aat2, stronger effect = lower value 1.03 | locus YLR039C, strain RIC1, stronger effect = lower value 1.02 | locus YLR058C, strain SHM2, stronger effect = lower value 1.01 | locus YLR102C, strain apc9, stronger effect = lower value 1.01 | locus YLR113W, strain HOG1, stronger effect = lower value 0.987 | locus YLR221C, strain rsa3, stronger effect = lower value 1.01 | locus YLR258W, strain gsy2, stronger effect = lower value 1.01 | locus YLR262C, strain YPT6 (second series), stronger effect = lower value 1.04 | locus YLR262C, strain YPT6, stronger effect = lower value 1.05 | locus YLR268W, strain sec22, stronger effect = lower value 1 | locus YLR320W, strain mms22, stronger effect = lower value 1 | locus YLR330W, strain CHS5, stronger effect = lower value 1.01 | locus YLR342W, strain FKS1 (second series), stronger effect = lower value 0.95 | locus YLR342W, strain FKS1, stronger effect = lower value 1.04 | locus YLR357W, strain rsc2, stronger effect = lower value 1.06 | locus YLR370C, strain arc18, stronger effect = lower value 1.01 | locus YLR371W, strain rom2, stronger effect = lower value 1 | locus YLR384C, strain iki3, stronger effect = lower value 1.03 | locus YLR418C, strain cdc73, stronger effect = lower value 1.07 | locus YML016C, strain PPZ1, stronger effect = lower value 1.01 | locus YML032C, strain rad52, stronger effect = lower value 0.998 | locus YML120C, strain ndi1, stronger effect = lower value 1.02 | locus YML124C, strain tub3, stronger effect = lower value 1 | locus YMR058W, strain fet3, stronger effect = lower value 1.03 | locus YMR078C, strain ctf18, stronger effect = lower value 1.01 | locus YMR125W, strain sto1, stronger effect = lower value 1.01 | locus YMR129W, stronger effect = lower value 1.03 | locus YMR205C, strain PFK2, stronger effect = lower value 1.03 | locus YMR223W, strain ubp8, stronger effect = lower value 0.998 | locus YMR231W, strain pep5, stronger effect = lower value 1.03 | locus YMR307W, strain GAS1, stronger effect = lower value 0.976 | locus YNL067W, strain RPL9B, stronger effect = lower value 1.06 | locus YNL071W, strain lat1, stronger effect = lower value 1.01 | locus YNL183C, strain NPR1, stronger effect = lower value 0.941 | locus YNL209W, strain ssb2, stronger effect = lower value 1.02 | locus YNL233W, strain BNI4, stronger effect = lower value 1.04 | locus YNL248C, strain rpa49, stronger effect = lower value 1.04 | locus YNL250W, strain rad50, stronger effect = lower value 1.02 | locus YNL271C, strain bni1, stronger effect = lower value 1.03 | locus YNL298W, strain CLA4, stronger effect = lower value 0.994 | locus YNL307C, strain MCK1, stronger effect = lower value 1.01 | locus YNL322C, strain KRE1 (second series), stronger effect = lower value 1.03 | locus YNL322C, strain KRE1, stronger effect = lower value 1.01 | locus YNR049C, strain mso1, stronger effect = lower value 1.02 | locus YNR052C, strain pop2, stronger effect = lower value 1.01 | locus YOL012C, strain htz1 0.873 | locus YOL147C, strain pex11, stronger effect = lower value 1.01 | locus YOR001W, strain rrp6, stronger effect = lower value 1.04 | locus YOR061W, strain CKA2, stronger effect = lower value 1.01 | locus YOR069W, strain VPS5, stronger effect = lower value 1.01 | locus YOR070C, strain gyp1, stronger effect = lower value 1.01 | locus YOR080W, strain dia2, stronger effect = lower value 1.02 | locus YOR083W, strain WHI5, stronger effect = lower value 1.03 | locus YOR106W, strain vam3, stronger effect = lower value 1.03 | locus YOR136W, strain idh2, stronger effect = lower value 1.01 | locus YOR144C, strain elg1, stronger effect = lower value 1 | locus YOR184W, strain ser1, stronger effect = lower value 0.997 | locus YOR231W, strain MKK1, stronger effect = lower value 0.996 | locus YOR265W, strain rbl2, stronger effect = lower value 1.02 | locus YOR270C, strain vph1, stronger effect = lower value 1.05 | locus YOR290C, strain snf2, stronger effect = lower value 1 | locus YOR316C, strain cot1, stronger effect = lower value 1.01 | locus YPL051W, strain arl3, stronger effect = lower value 1.03 | locus YPL055C, strain LGE1, stronger effect = lower value 0.976 | locus YPL078C, strain atp4, stronger effect = lower value 1.02 | locus YPL106C, strain sse1, stronger effect = lower value 0.993 | locus YPL240C, strain hsp82, stronger effect = lower value 1.01 | locus YPL256C, strain CLN2, stronger effect = lower value 1 | locus YPR119W, strain clb2, stronger effect = lower value 1.01 | locus YPR141C, strain kar3, stronger effect = lower value 1.01 | locus YPR163C, strain tif3, stronger effect = lower value 1 | locus YPR167C, strain met16, stronger effect = lower value 1 | strain wtn01, stronger effect = lower value 0.995
